M1 antagonist = M1 muscarinic receptor (rat) antagonism | AID 628 | actives 3.4% (n = 64,000) | P08482 | B-score at 10 µM | CHO-M1 cells, Fluo-4 calcium, ACh EC80 antagonist mode; active compounds read low;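 active means calcium fluorescence response, raw or row-and-column corrected B-score, differing from the plate sample mean either way at a set confidence level, mostly lower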
Fluor 339 460 = intrinsic fluorescence of library compounds, ex339/em460 – biochemical, MLSMR library, data from DPM-DC assay, artefact control, profiling panel | AID 709 | compound autofluorescence, ex339/em460 nm, NADH buffer; active compounds read high; 1 = no-compound wells, NADH background | fluorescence fold increase at 10 µM | actives 5.5% (n = 65,000);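 active means at 10 µM, mean starting fluorescence two-fold or more over control wells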;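 further: signal is the first read of a kinetic run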
Abs 340nm = compounds absorbing at 340 nm. fold change at 10 µM. AID 708. compound absorbance at 340 nm, fold over control. 65,000 tested, under 10 active;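 active means at 10 µM dose, initial 340 nm absorbance at least 2 fold that of control wells; inactive means change under 2 fold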;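 further: initial absorbance extrapolated from kinetic A340 decline of NADH oxidation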
M1 agonist = M1 muscarinic receptor agonism; CHO-M1 cells, Fluo-4 calcium fluorescence, agonist mode; active compounds read high; B-score at 10 µM; actives 3% (n = 64,000); AID 626;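 active means fluorescence rise, raw or as B-score row- and column-corrected plate score, outside the 99.7% band of its plate's samples, either direction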
Htt clearance = compounds clearing mutant huntingtin protein | HeLa Exon1htt(103Q)mCFP, aggregate imaging; zero = plate's median compound well | inhibition, % at 1.5 µM | actives 0.42% (n = 47,000) | AID 853;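 active means inhibition of aggregate fluorescence above about 70%, also judged a hit by eye on the cell image, limit read from the data, passing the limit was not always enough; inconclusive means no rule stated for this call; inactive means not judged a hit on image review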;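 further: cells exposed to compound for three days before fixation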
NADH enzymes = inhibition of NAD/NADH coupling enzymes, library profiling; AID 774; coupled PK/LDH NADH assays, four targets; IC50, µM (top dose mostly 10 µM), for inactives: at the highest dose inhibition; actives 0.02% (n = 65,000);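 active means single-dose screening hits from any of four coupled enzyme assays that gave an IC50 when retested across doses; inconclusive means no clear call, values can overlap the other calls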;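 further: the DPM-DC format reads NADH fluorescence rather than 340 nm absorbance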
M1 agonist conf = confirmation of rat M1 muscarinic receptor agonists; shares compounds with M1 agonist; actives 19% (n = 1,700); fluorescence change (max-min) at 10 µM; CHO-M1 cells, Fluo-4 calcium fluorescence, agonist mode; actives lie on both sides; AID 1488;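 active means fluorescence change differs from the solvent-only DMSO control mean at a set confidence level in both duplicate runs; inconclusive means differs from solvent-only control mean in just one of two runs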;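 further: an EC20 dose of acetylcholine follows compound addition during the same imaging run; raw fluorescence intensity difference in instrument units with no normalization to controls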
M4 agonist ctr = rat M4 muscarinic agonism, M1 counter-screen; AID 1741; actives 9% (n = 1,700); CHO M4/Gqi5 cells, Fluo-4 calcium fluorescence, agonist mode; actives lie on both sides; shares compounds with M1 agonist; fluorescence change (max-min) at 10 µM;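 active means fluorescence change differing from the plate's solvent-only control wells at 99.7% confidence in both duplicates, whether higher or lower; inconclusive means differs from solvent controls in only one of two duplicates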
Target sequence (P08485 whole entry, looked up): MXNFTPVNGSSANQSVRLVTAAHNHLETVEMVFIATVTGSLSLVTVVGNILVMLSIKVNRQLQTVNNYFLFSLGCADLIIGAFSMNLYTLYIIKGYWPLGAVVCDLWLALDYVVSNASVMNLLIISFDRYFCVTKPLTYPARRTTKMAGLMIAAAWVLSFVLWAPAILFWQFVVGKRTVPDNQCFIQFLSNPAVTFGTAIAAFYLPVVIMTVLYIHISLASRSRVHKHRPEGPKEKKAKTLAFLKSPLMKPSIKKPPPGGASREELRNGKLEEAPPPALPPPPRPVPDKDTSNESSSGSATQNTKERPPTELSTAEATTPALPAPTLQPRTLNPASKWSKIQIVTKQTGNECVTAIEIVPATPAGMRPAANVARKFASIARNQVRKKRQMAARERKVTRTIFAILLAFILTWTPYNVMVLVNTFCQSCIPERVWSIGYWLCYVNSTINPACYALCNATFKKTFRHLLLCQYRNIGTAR
The depositor's hits bear a star; i = inactive; ? = inconclusive; · = no result shown. Rows were chosen to be rich in hits. Some 9.3% of all compounds tested hit in one or more screens of this group.

SMILES | M1 antagonist | Fluor 339 460 | Abs 340nm | M1 agonist | Htt clearance | NADH enzymes | M1 agonist conf | M4 agonist ctr
CN(C)/C=c1\sc2c(C#N)cc(C(=O)c3ccc(Br)cc3)n2c1=O | 0.23 | 1 | 1 | 75* | · | 1% | 278* | 714*
Cn1cc(C(=O)c2ccc(F)cc2)cc1-c1nc2ccccc2n1C | -2 | 1.1 | 0.99 | 3.2* | -28 | 3% | -8.5 | ?
Cc1ccc(C2N(c3ccc(Cl)c(Cl)c3)C(=O)C3CCCN32)o1 (configuration not stated) | -0.017 | 1.1 | 0.97 | 6.7* | 21 | 3% | ? | -36
Cc1ccsc1-c1nc(CSCC(=O)N2CCN(c3ccccc3)CC2)c(C)o1 | -2.5* | 1.1 | 1 | 5* | · | 5% | -39* | ?
CCCCC(=O)Nc1cccc2c1C(=O)N(c1ccccc1)C2=O | -0.4 | 1.1 | 1 | 1.9 | · | 3% | · | ·
COc1ccc(S(=O)(=O)N2CCC(C(=O)NCc3cccc(OC)c3)CC2)cc1 | 0.019 | 1.1 | 0.99 | -0.9 | 37 | 9% | · | ·
O=C1c2ccccc2C(=O)N1CCc1nc2ccccc2c(=O)n1Cc1ccco1 | -1.4 | 1.1 | 1 | 9.4* | · | 7% | -14 | -14
O=C(NC1CCCCC1)C1CC=CCC1C(=O)OCC(Cl)=C(Cl)Cl (configuration not stated) | · | · | · | · | -3 | · | · | ·
CC(=O)N(C)c1ccc(NC(=O)c2cnn(C)c2)cc1 | -0.91 | 1 | 1.1 | -0.085 | · | 5% | · | ·
Cc1ccccc1N1C(=O)C2ON(c3ccccc3)C(c3cccnc3)C2C1=O (configuration not stated) | 0.23 | 1.1 | 1 | -0.16 | -2 | 2% | · | ·
CC(C)Cn1c(-c2ccc(Cl)cc2)cnc1SCC(=O)N1CCOCC1 | 0.067 | 1.1 | 1 | 0.92 | · | 8% | · | ·
CCOc1ccc(NC(=O)Nc2ccc3nccnc3c2)cc1 | -0.85 | 1.1 | 1.1 | 9.6* | 8 | 2% | -7.6 | -49
O=C(NCCN1CCOCC1)c1cc(S(=O)(=O)NCCCN2CCCC2=O)ccc1Cl | -0.0029 | 1.1 | 1 | -0.76 | 46 | 6% | · | ·
O=C(Nc1ccc2c(c1)OCO2)N1CCN(c2cccc(C(F)(F)F)c2)CC1 | -2.2 | 1.1 | 1.1 | 2.9* | 41 | 2% | ? | ?
CCOC(=O)c1ccccc1NC(=O)CSc1nnc(COc2ccccc2C)n1C | -0.52 | 1 | 1.1 | 0.63 | 29 | 3% | · | ·
C=CCn1c(C)cc(C(=O)CSc2nnc(Cc3ccccc3)o2)c1C | -0.14 | 1.1 | 1.1 | 0.18 | -5 | 1% | · | ·
CCN(CC)S(=O)(=O)c1ccc(C(=O)N2CCN=C2SC)cc1 | 0.14 | 0.9 | 1 | 16* | · | 4% | ? | -47
Cc1cc(C)nc(SCC(=O)N2CCC(C(N)=O)CC2)n1 | 0.77 | 1.1 | 1 | 2.7* | · | 5% | ? | -44
N#Cc1sc2nc(-c3ccccc3)cc(-c3ccco3)c2c1N | 0.78 | 1.3 | 1.1 | 15* | 38 | 6% | 24 | -11
COc1cc2c(=O)nc3n(c2cc1OC)C(c1ccccc1)N=C(N)N3 (configuration not stated) | -1.2 | 1.8 | 1 | 2.4* | · | 4% | -17 | -38
O=C(c1ccco1)N1CCN(C(=O)C(Sc2ccccc2)c2ccccc2)CC1 (configuration not stated) | -0.64 | 1.1 | 1 | 3.8* | 28 | 6% | ? | -74
CN1C(=O)c2ccccc2C(C(=O)O)C1c1cn(C)c2ccccc12 (configuration not stated) | 0.02 | 1.1 | 0.99 | -0.9 | · | 7% | · | ·
COc1ccc(-c2cccc(C(=O)Nc3ccc(C)cc3)c2)cc1 | · | · | · | · | 17 | · | · | ·
Cc1nnc(N2C(=O)c3oc4ccccc4c(=O)c3C2c2ccco2)s1 (configuration not stated) | -0.25 | 1 | 1 | 3* | · | 3% | ? | -44
CN1CCN(c2nc3nonc3nc2N2CCN(C)CC2)CC1 | 0.33 | 0.98 | 1.1 | -0.18 | 15 | 13% | · | ·
SMILES | M1 antagonist | Fluor 339 460 | Abs 340nm | M1 agonist | Htt clearance | NADH enzymes | M1 agonist conf | M4 agonist ctr
COc1cc(OC)cc(-c2nnc(SCc3c(F)cccc3Cl)o2)c1 | 0.34 | 1.1 | 1 | -2.8* | · | 6% | ? | -42
C=CCn1c(=O)c2c(nc3n2CC(C)CN3c2cccc(OC)c2)n(C)c1=O (configuration not stated) | 0.26 | 1.1 | 1.1 | 1.9* | · | 1% | -13 | ?
COCCCNC(=O)C1CCN(c2ncccn2)CC1 | -0.14 | 1.4 | 1 | 2.6* | 21 | 7% | -22 | -51
CC(=O)NCCc1ccc(S(=O)(=O)N2CCOCC2)cc1 | 0.75 | 1.1 | 1 | 2.2* | 12 | 1% | -3 | -36
Cc1nc2ccc(F)cc2cc1C(=O)NC(C)C | 0.19 | 1.1 | 0.96 | -0.86 | 32 | 6% | · | ·
COc1cc(C(c2nnnn2C(C)(C)C)N2CCN(c3nc4ccccc4s3)CC2)ccc1O (configuration not stated) | -0.1 | 1.1 | 1 | -0.0058 | · | 2% | · | ·
Cc1nn(Cc2ccc(F)cc2)c(C)c1NC(=O)c1noc2c1CCCCC2 | 0.091 | 0.89 | 0.98 | 5.9* | · | 9% | -6.7 | -40
O=C(CN1c2cccc3cccc(c23)S1(=O)=O)NCc1ccc2c(c1)OCO2 | -4* | 1.8 | 1.1 | 21* | 19 | 7% | 48 | -18
CCOc1ccc(C2=[N+]([O-])C(C)(C)N(O)C2(C)C)cc1 | 2.7* | 1 | 0.98 | 3.6* | · | 4% | -20 | ?
CC(=O)N1C(=O)N(C)C2C1N(C)C(=O)N2C(C)=O (configuration not stated) | 1.4 | 1.1 | 0.99 | 0.3 | · | 7% | · | ·
O=C(CSc1nnc(-c2ccccc2)n1Cc1ccco1)Nc1ccc2c(c1)OCCO2 | -0.018 | 1.1 | 1 | 3.5* | · | 8% | -11 | -40
N#Cc1ccccc1CSc1nc(N2CCCCC2)nc(N2CCCCC2)n1 | 1.6 | 1.1 | 1.1 | 7.4* | ? | 0% | -19 | -24
O=C(Nc1cccnc1)c1ccc(Cl)c(S(=O)(=O)N2CCCCCC2)c1 | -0.23 | 1 | 0.99 | 2.4* | · | 5% | ? | -48
CCOC(=O)/C(C#N)=C\C1=C(N2CCCC2)CC(C)(CC)OC1 (configuration not stated) | · | · | · | · | -34 | · | · | ·
Cn1c(C(=O)NC2CCCC2)cc2c(=O)n(C)c3ccccc3c21 | 0.4 | 1.3 | 1.1 | 4.1* | · | 5% | -39* | -50
COc1nc(N(c2ccccc2)c2ccccc2)nc(-n2ccnc2)n1 | -1 | 1.1 | 0.98 | 3.4* | -15 | 4% | -11 | -28
